Measurements published in PubChem BioAssay (NCI).
Values joined by “and” are separate entries in the source; they are usually repeats but may differ in a detail not shown here. Equal values may be shown once. This is part of a sample that, as a whole, favours compounds with a hit. Of some 83,000 tested, about 20% had one in any assay.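 Negative percent growth values reflect cell death: -40 means 40% of the cells present at the start died, and -100 means all died.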 Active and inactive are the calls of the source.

tested on: SK-MEL-28 melanoma; experiment: NCI-60 one-dose screen, 48 h (100 = growth as untreated, 0 = no growth, -100 = all killed); conditions: 10 µM
Experimental: Growth inhibition of the SK-MEL-28 human tumor cell line is measured as a screen for anti-cancer activity. Cells are grown in 96 well plates and exposed to the test compound for 48 hours. Compounds are tested at a single concentration, which is 10^-5 M for most compounds. The reported endpoint is percent growth (GI% or GIPRCNT), where numbers from 0 - 100% represent growth inhibition, and numbers from -100% - 0 represent cell death. For example, a value of 40 represents 60% growth inhibition. A value of 0 means no net growth occurred over the course of the experiment. A value of -40 indicates 40% of cells at the beginning of the experiment died by the end of the experiment. A value of -100 means all cells are dead at the end of the experiment.
NCI-60 Human Tumor Cell Lines Screen was performed using the standard one-dose NCI protocol, which is described in more detail at https://dtp.cancer.gov/discovery_development/nci-60/default.htm.
Compounds with GIPRCNT values below 10 were considered active. Activity score was based on GIPRCNT using the following formula: […]
Score is 0 for GIPRCNT values of 100 or above, 50 for GIPRCNT values of 0, and 100 for GIPRCNT values of -100.

| SMILES | growth |
| --- | --- |
| CCc1ccccc1-n1c(N)c(C#N)c(-c2ccc(OC)c(OC)c2)c(C#N)c1=O | 124% (inactive) |
| COc1ccc(Cl)cc1C(=O)NCCc1ccc(S(=O)(=O)NC(=O)NC2CCCCC2)cc1 | 132% (inactive) and 118% (inactive) |
| CC#C[C@]1(O)CC[C@H]2[C@@H]3CCC4=CC(=O)CCC4=C3[C@@H](c3ccc4c(c3)OCO4)C[C@@]21C | 108% (inactive) |

same assay, conditions: 10 µM unless noted

| SMILES | growth |
| --- | --- |
| Nc1ccc(N=Nc2ccc(S(=O)(=O)O)cc2)cc1S(=O)(=O)O | 109% (inactive) and 104% (inactive) |
| CCN(CC)CCC(CNc1ccnc2cc(Cl)ccc12)c1ccc(OC)cc1 (stereo not given) | -78.4% (active) and -54.7% (active) |
| OCc1ccccn1 | 112% (inactive) |
| CC(=O)C(/C=N/C(N)=O)=C(/C)O | 115% (inactive) |
| OC(CSc1ccccc1)CN1CCN(c2cccc(Cl)c2)CC1 (stereo not given) | 103% (inactive) and 99.1% (inactive) |
| COc1cc(C(=O)N/N=C/c2ccc(N(C)C)cc2)cc(OC)c1OC | 53.8% (inactive) |
| O=C(O)c1cc(C(=O)O)cc([N+](=O)[O-])c1 | 118% (inactive) |
| O=C(c1ccc(Cl)cc1)C(NCCO)c1ccc(Cl)cc1 (stereo not given) | 111% (inactive) and 105% (inactive) |
| CC(/C=N/N1C(=O)c2ccccc2C1=O)c1ccccc1 (stereo not given) | 103% (inactive) |
| Cn1c(SSc2ccc(-c3cccnc3)n2C)ccc1-c1cccnc1 | 98.9% (inactive) and 104% (inactive) |
| O=C(O)CCCCc1ccc([N+](=O)[O-])cc1 | 113% (inactive) and 107% (inactive) |
| Cc1cc(O)c(C(C)C)cc1N | 113% (inactive) and 111% (inactive) |
| Nc1n[nH]c(=S)n1-c1ccc(Cl)cc1 | 101% (inactive) |
| CN(C)c1ccc2nc3ccc(=[N+](C)C)cc-3sc2c1 | 20% (inactive) and 45.9% (inactive) and 75% (inactive) |
| O=C(/C=C/c1ccccn1)c1ccccc1O | 77.6% (inactive) and 92.6% (inactive) |
| CC(C)Cc1ccc(C(C)C(=O)NCc2ccc(Cn3c(=O)sn(CCCCl)c3=O)cc2)cc1 (stereo not given) | 107% (inactive) and -71.8% (active) |
| NC(=S)N/N=C(\c1ccc(Br)cc1)C1CC1 | 102% (inactive) and 103% (inactive) |

| SMILES | growth |
| --- | --- |
| NC(=S)NN=C1CCC(C2CCCCC2)CC1 (stereo not given) | 91.5% (inactive) and 110% (inactive) |
| CCCCOc1cc(C(=O)NCCN(CC)CC)c2ccccc2n1 | 102% (inactive) and 104% (inactive) |
| CC1=C(/C=C/C(C)=C/C=C/C(C)=C/C(=O)Nc2ccc(O)cc2)C(C)(C)CCC1 | 61.7% (inactive) |
| O=C(N/N=C/c1ccc2c(c1)OCO2)c1ccncc1 | 103% (inactive) and 106% (inactive) |
| N/C(=N\N=C\c1ccc2c(c1)OCO2)N/N=C\c1ccc2c(c1)OCO2 | 112% (inactive) and 45.6% (inactive) |
| CN(C)c1ccc(C(Cc2ccc3ccccc3n2)Cc2ccc3ccccc3n2)cc1 | 74.9% (inactive) and 92.8% (inactive) |
| CC1(c2ccc3ccccc3c2)CCC(=O)O1 (stereo not given) | 102% (inactive) |
| Oc1c(Cl)cc(Cl)cc1Sc1cc(Cl)cc(Cl)c1O | 58.3% (inactive) and 27.8% (inactive) and 95.3% (inactive) |
| O=C(N/N=C/c1cccc2ccccc12)C1CC1 | 111% (inactive) and 104% (inactive) |
| O=[N+]([O-])c1ccc2nc3c4ccccc4c4ccccc4c3nc2c1 | 113% (inactive) |
| O=C1c2ccccc2C(=O)c2c(NCCNCCO)ccc(NCCNCCO)c21 | -36.8% (active) and 31.2% (inactive) and 16.9% (inactive) |
| CCN(CC)CCNc1cc(-c2cccc(OC(F)(F)F)c2)nc2ccc(N3CCCC3)cc12 | -9.25% (active) and -32.5% (active) and 11% (inactive) |
| NC(=S)NS(=O)(=O)c1ccc(N)cc1 | 109% (inactive) |
| CNC(=O)c1cc(Oc2ccc(NC(=O)Nc3ccc(Cl)c(C(F)(F)F)c3)cc2)ccn1 | -15.7% (active) and -26.7% (active) |
| CC1CCCc2sc3nc(NNC(=O)c4cnccn4)n(-c4ccccc4)c(=O)c3c21 (stereo not given) | 11.7% (inactive) and 27.4% (inactive) |
| O=C(Cc1cccc2ccccc12)N/N=C/c1ccc2c(c1)CCC2 | 81.4% (inactive) |
| c1ccc(N(c2ccccc2)c2ccccc2)cc1 | 117% (inactive) |

same assay, conditions: 100 µM

| SMILES | growth |
| --- | --- |
| CCc1ccccc1-n1c(N)c(C#N)c(-c2ccc(OC)c(OC)c2)c(C#N)c1=O | 54% (inactive) |
| COc1ccc(Cl)cc1C(=O)NCCc1ccc(S(=O)(=O)NC(=O)NC2CCCCC2)cc1 | 57.5% (inactive) |
| CC#C[C@]1(O)CC[C@H]2[C@@H]3CCC4=CC(=O)CCC4=C3[C@@H](c3ccc4c(c3)OCO4)C[C@@]21C | -52.3% (active) |
